Source: the supplement of paper PMC10338343
± gives the standard deviation.

Assays:
[1] = test system: MILI (PIWIL2) piRISC loaded with piRNA #1 (26 nt); assay: pre-steady-state target cleavage rate (min^-1); guide: piRNA #1 5'p-UGAGGUAGUAGGUUGUAUAGUAUCCA; higher = faster piRNA-guided slicing of the target; details: auxiliary factor: 500 nM mouse GTSF1;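 further: 1 nM active piRISC with 0.1 nM target library at 33 °C single turnover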
Method in brief: (§1)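 Three pooled Cleave-'n-Seq trials supplied the data, with k3 capped at 0.0001 min^-1. In each, […] transcribed, DNA-blocked target RNA library and 1 nM active affinity-purified piRISC with one synthetic guide reacted in HEPES–potassium acetate buffer at 33 °C for 0–8 or 0–960 min, with or without 500 nM GTSF1 partner protein. Uncleaved targets were sequenced and normalised to depth and to weakly complementary targets. A burst-and-steady-state fit provided the pre-steady-state cleavage rate.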

[2] = test system: EfPiwi piRISC loaded with piRNA #1 (26 nt); assay: pre-steady-state target cleavage rate (min^-1); auxiliary factor: 500 nM Ephydatia muelleri Gtsf1; guide: piRNA #1 5'p-UGAGGUAGUAGGUUGUAUAGUAUCCA; MIWI and MILI are mouse PIWI proteins and EfPiwi is from a freshwater sponge; tags in brackets are library labels; higher = faster piRNA-guided slicing of the target
Method in brief: as §1

Sequence	pre-steady-state target cleavage rate [1]	pre-steady-state target cleavage rate [2]
GGAGAGGAUACUAUACAACGCUACUACCUCA	0.00299 ± 0.0026	0.00523 ± 0.0033
GGAGACCAUACUAUACAACCUACUACCUCC [g2:g23:cont:t1C]	0.187 ± 0.017	0.0109 ± 0.0042
GGAGACGAUACUAUUCAACCUAGUACCUCA	0.0492 ± 0.01	0.0035 ± 0.0018
GGAGUGGAUACUAAACAACCUACUACGUCA	0.0421 ± 0.0062	0.00252 ± 0.0015
GGAGAGGAUACAAAACAACCUACUACCUCA	0.128 ± 0.013	0.00656 ± 0.0047
GGAGACCAUAGUUUACAACCUACUACCUCA	0.0547 ± 0.0081	0.0227 ± 0.0096
GGAGACCAUACUAUACAACCUACUAGCACA	0.0527 ± 0.018	0.00447 ± 0.0023
GGAGACGAUACUUACAACCUACUACCUCA	0.114 ± 0.01	0.00671 ± 0.0036
GGAGACCUAUGUAUACAACCUACUGACCUCA	0.0132 ± 0.0038	< 0.0001
GGAGACGAUACUAUACAACCUACGUACCUCA	0.108 ± 0.013	0.00418 ± 0.0019
GGAGACCUUACUAUACAACCUAUUACCUCA	0.226 ± 0.019	0.0052 ± 0.0025
GGAGACGAUACUAUUCAACCUACUACGUCA	0.0915 ± 0.011	0.00311 ± 0.0016
GGAGAGGAUACAAUACAACCAACUACCUCA	0.00985 ± 0.0026	0.00366 ± 0.0019
GGAGACCAUUACUAUACAACCUACUACCUCA	0.137 ± 0.012	0.148 ± 0.044
GGAGUGGUACUAUACAACCUACUACCUCA	0.148 ± 0.0098	0.00812 ± 0.0044
GGAGUGGAUACUAUAGAACCUACUACCUGA	0.0453 ± 0.0088	0.00222 ± 0.0011
GGAGACCAACUAUACAACCUACUACCUCA	0.224 ± 0.021	0.00596 ± 0.0037
GGAGAGGAUACUAUACCAACCUACUACCUCA	0.0443 ± 0.0084	0.00837 ± 0.0039
GGAGACGAUACUAUACAACCUACGACCUCA	0.146 ± 0.019	0.00449 ± 0.0018
GGAGACCAUUCUAUACAACCUACAACCUCA	0.13 ± 0.013	0.00312 ± 0.0031
GGAGAGGAUACUAUAGAACCUACUACCUCA	0.166 ± 0.013	0.00475 ± 0.0023
GGAGUGGAUACUAUAGAACGUACUACCUCA	0.0156 ± 0.0021	0.00156 ± 0.0015
GGAGUGGAAACUAUACAAGCUACUACCUCA	0.257 ± 0.021	0.00579 ± 0.0027
GGAGAGGAUACUAUACAACCUCUACCUCA	0.0184 ± 0.0033	0.00619 ± 0.0034
GGAGACGAAACUAUACAACCUACUACCACA	0.219 ± 0.031	0.00352 ± 0.0032
GGAGACCUAUGUAUACAACCUACUACUCUCA	0.117 ± 0.013	< 0.0001
GGAGAGGAUAAUAUACAACCUACUACCUCA	0.135 ± 0.01	0.00772 ± 0.0036

Sequence	pre-steady-state target cleavage rate [1]	pre-steady-state target cleavage rate [2]
GGAGACCAUACUAUACAACCUACUACCGUCA	0.141 ± 0.023	0.00677 ± 0.0025
GGAGUGGAUACUAUACAACCAAGUACCUCA	0.00277 ± 0.0018	0.00281 ± 0.0018
GGAGAGGAUACUAUAGAACCUACUACGUCA	0.0326 ± 0.0058	0.00228 ± 0.0021
GGAGAGGAAACUAUACAACCUACUACGUCA	0.034 ± 0.011	0.00364 ± 0.0025
GGAGACCAUACUAUACAUCCUACUAGCUCA	0.152 ± 0.024	0.00265 ± 0.0024
GGAGAGCAUACUUUACAACCUACUACCUCA	0.138 ± 0.01	0.0083 ± 0.0045
GGAGAGGAUACUAUACAACCUACUAGCACA	0.00642 ± 0.0042	0.00322 ± 0.0016
GGAGAGGAUACUAUACAACCUAACUACCUCA	0.0231 ± 0.0035	0.00656 ± 0.0027
GGAGAGGUUACUAUACAACCUACAACCUCA	0.0663 ± 0.015	0.00313 ± 0.0018
GGAGUGCAUACUAUACAACCUACUAGCUCA	0.0656 ± 0.0098	0.00282 ± 0.0024
GGAGAGGAUACUAUUCAACCUACAACCUCA	0.0909 ± 0.01	0.00238 ± 0.0017
GGAGACCAUACUAUACAACCUGCUACCUCA	0.0337 ± 0.0076	0.0759 ± 0.029
GGAGAGCAAACUAUACAACCUACUACCUCA	0.113 ± 0.019	0.0127 ± 0.0059
GGAGAGGAUACUAUACAACCUACUAACCUCA	0.159 ± 0.016	0.00574 ± 0.0027
GGAGAGGAUACUAUACAACCUACUGACCUCA	0.077 ± 0.013	0.00473 ± 0.002
GGAGACCUUACUCAUACAACCUACUACCUCA	0.122 ± 0.016	0.00389 ± 0.0032
GGAGACCUAACAAUACAUCCUACUACCUCA	0.191 ± 0.031	0.00431 ± 0.0035
GGAGACCAUACUAUACAACCUACUACGCUCA	0.219 ± 0.028	0.00458 ± 0.0028
GGAGACGAUACUAUACAACCAUCUACCUCA	0.00466 ± 0.003	0.00359 ± 0.001
GGAGACCUAUGUAUACAACCUACUACCUCG [g2:g19:cont:t1G]	0.0649 ± 0.0098	0.00909 ± 0.0048
GGAGACCUAACUAUCACAACCUACUACCUCA	0.085 ± 0.025	0.00495 ± 0.0033
GGAGACGAUACUAUACAACCUACUCACCUCA	0.122 ± 0.019	0.00418 ± 0.0019
GGAGAGGUUACUAUACUACCUACUACCUCA	0.151 ± 0.011	0.00488 ± 0.0024
GGAGUGGAUACUAUCCAACCUACUACCUCA	0.197 ± 0.01	0.0097 ± 0.0041
GGAGACCUUACUAUACAACCUACUACCCA	0.0955 ± 0.016	0.00518 ± 0.0043
GGAGACCAUACUAUACAACCAACUACCUCA	0.00362 ± 0.0025	0.00627 ± 0.0022
GGAGACGAAACUAUACAACCUUCUACCUCA	0.00739 ± 0.0047	0.00751 ± 0.0034
